The text below walks through data of PubChem BioAssay (NCI).

This is part of a sample that, as a whole, favours compounds with a hit. Of some 79,000 tested, about 15% had one in any assay. Unmarked numbers belong to inactive results. Activity calls are given as the source filed them. No stated cut-off is given here; in the data, active means growth inhibition above about 70%; inactive means the rest.

Assay [1] can be described thus: NCI Yeast Anticancer Drug Screen. Data for the rad50 strain (AID 155).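 Further: 0% = growth of vehicle-only cultures of the same strain.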 Conditions: S. cerevisiae rad50 strain growth inhibition, active compounds read high. The procedure, abridged: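 Compounds were tested on a yeast strain with an engineered DNA damage repair alteration; the reported value is growth inhibition normalised to vehicle treatment.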
A short description of assay [2]: NCI Yeast Anticancer Drug Screen. Data for the mec2-1 strain (AID 157). Conditions: S. cerevisiae mec2-1 strain, active compounds read high. The procedure, abridged:
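Strain: mec2-1 (DNA repair/cell cycle alteration). Compound exposure, then growth measured; inhibition expressed relative to vehicle.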

Assay [3] can be described thus: NCI Yeast Anticancer Drug Screen. Data for the sgs1 mgt1 strain (AID 161).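 Further: 0% = growth of cultures given vehicle only.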 Conditions: S. cerevisiae sgs1 mgt1 strain, active compounds read high. The procedure, abridged: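 Genetically altered yeast, compound exposure, growth inhibition relative to vehicle.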
A short description of assay [4]: NCI Yeast Anticancer Drug Screen. Data for the cln2 rad14 strain (AID 165).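 Further: 0% = growth equal to vehicle treated cultures.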 The settings on record: S. cerevisiae cln2 rad14 strain, active compounds read high. The procedure, abridged:
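Compounds are applied to the cln2 rad14 yeast strain, and growth is then compared with that of vehicle-treated cultures to give inhibition.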

Assay [5] can be described thus: NCI Yeast Anticancer Drug Screen. Data for the bub3 strain (AID 167). Conditions: S. cerevisiae bub3 mutant strain, active compounds read high. The procedure, abridged: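 Growth of a checkpoint-deficient yeast mutant is measured after compound exposure. Values represent inhibition relative to vehicle.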
Assay [6] is described as follows: NCI Yeast Anticancer Drug Screen. Data for the mlh1 rad18 strain (AID 175). Conditions: S. cerevisiae mlh1 rad18 strain growth inhibition, active compounds read high. The procedure, abridged: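 Read-out is yeast growth inhibition, calculated against vehicle-only controls. The compound was applied to a strain engineered with DNA damage repair alterations.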
The mark [7] stands for this setting: at 5.0 µM (retest, dose inferred, filed as 0.5).
Setting [8] is: at 50.0 µM (retest, dose inferred, filed as 5.0).

On to `Cc1cc(/C=N/Nc2ccc3cccc(O)c3n2)c(O)c2ncccc12`, for which the growth inhibition in assay [1] (setting [7]) was 40%; in assay [1] (setting [8]), 98% (active); in assay [1] (at 50.0 µM), 99.1% (active); in assay [2] (setting [7]), 41%; in assay [2] (setting [8]) it was 98% (active); in assay [2] (at 50.0 µM), 99% (active). The growth inhibition in assay [3] (setting [7]) was 51%; in assay [3] (setting [8]) it was 99% (active); in assay [3] (at 50.0 µM), 99.1% (active); in assay [4] (setting [7]) it was 21%; in assay [4] (setting [8]), 99% (active); in assay [4] (at 50.0 µM) it was 98.7% (active). Further, the growth inhibition in assay [5] (setting [7]) was 17%; in assay [5] (setting [8]), 99% (active); in assay [5] (at 50.0 µM), 99.2% (active); in assay [6] (setting [7]), 58%; in assay [6] (setting [8]), 98% (active); in assay [6] (at 50.0 µM) it was 97% (active).

Regarding `CCCCCCCCCCCCCCCCNCCCCCCCC(=O)O`, the growth inhibition is -1% in assay [1] (setting [7]); 64% in assay [1] (setting [8]); 75% (active) in assay [1] (at 50.0 µM); 4% in assay [2] (setting [7]); 49% in assay [2] (setting [8]); 35.2% in assay [2] (at 50.0 µM). Also, the growth inhibition in assay [3] (setting [7]) is 14%; in assay [3] (setting [8]) it was 92% (active); in assay [3] (at 50.0 µM) it was 75.9% (active); in assay [4] (setting [7]) it was 7%; in assay [4] (setting [8]), 26%; in assay [4] (at 50.0 µM) it was 72% (active). Also, the growth inhibition in assay [5] (setting [7]) is 6%; in assay [5] (setting [8]), 73% (active); in assay [5] (at 50.0 µM) it was 39.2%; in assay [6] (setting [7]) it was 2%; in assay [6] (setting [8]), 66%; in assay [6] (at 50.0 µM), 74.5% (active).

Consider `O=C(c1ccccc1)c1ccc2c(c1)CCCC2`, for which the growth inhibition is -4% in assay [1] (setting [7]); -14% in assay [1] (setting [8]); 76.5% (active) in assay [1] (at 50.0 µM); -12% in assay [2] (setting [7]); -23% in assay [2] (setting [8]); 60.2% in assay [2] (at 50.0 µM). For the same compound, the growth inhibition in assay [3] (setting [7]) was -5%; in assay [3] (setting [8]), -6%; in assay [3] (at 50.0 µM), 76.8% (active); in assay [4] (setting [7]), -5%; in assay [4] (setting [8]), -48%; in assay [4] (at 50.0 µM) it was 19.6%. For the same compound, the growth inhibition is 2% in assay [5] (setting [7]); 49% in assay [5] (setting [8]); 69.7% in assay [5] (at 50.0 µM); 0% in assay [6] (setting [7]); -29% in assay [6] (setting [8]); 71.4% (active) in assay [6] (at 50.0 µM).

For `Nc1nc(N)c(C(=O)SCc2ccccc2)nc1Cl`, the growth inhibition was 6% in assay [1] (setting [7]); 70% (active) in assay [1] (setting [8]); 66% in assay [1] (at 50.0 µM); 2% in assay [2] (setting [7]); 57% in assay [2] (setting [8]); 58.9% in assay [2] (at 50.0 µM). Moreover, the growth inhibition was 3% in assay [3] (setting [7]); 52% in assay [3] (setting [8]); 97.4% (active) in assay [3] (at 50.0 µM); 2% in assay [4] (setting [7]); 70% (active) in assay [4] (setting [8]); 4.95% in assay [4] (at 50.0 µM). Besides, the growth inhibition in assay [5] (setting [7]) was -2%; in assay [5] (setting [8]) it was 62%; in assay [5] (at 50.0 µM) it was 7.45%; in assay [6] (setting [7]), 5%; in assay [6] (setting [8]), 94% (active); in assay [6] (at 50.0 µM), 69.3%.

With `O=C(O)CNc1ccc2c(c1)Cc1cc(Br)ccc1-2`, the growth inhibition in assay [1] (setting [7]) is 19%; in assay [1] (setting [8]) it was 88% (active); in assay [1] (at 50.0 µM), 97.2% (active); in assay [2] (setting [7]) it was -1%; in assay [2] (setting [8]) it was 87% (active); in assay [2] (at 50.0 µM), 96.2% (active). Besides, the growth inhibition was 55% in assay [3] (setting [7]); 98% (active) in assay [3] (setting [8]); 97.9% (active) in assay [3] (at 50.0 µM); -3% in assay [4] (setting [7]); 59% in assay [4] (setting [8]); 88.9% (active) in assay [4] (at 50.0 µM). Also, the growth inhibition was -1% in assay [5] (setting [7]); 85% (active) in assay [5] (setting [8]); 96.5% (active) in assay [5] (at 50.0 µM); 45% in assay [6] (setting [7]); 96% (active) in assay [6] (setting [8]); 97.7% (active) in assay [6] (at 50.0 µM).

As for `CCC(O)C(O)(c1ccccc1)c1nc2ccccc2s1` (stereo not given), the growth inhibition is -9% in assay [1] (setting [7]); 15% in assay [1] (setting [8]); 6.75% in assay [1] (at 50.0 µM); 5% in assay [2] (setting [7]); 11% in assay [2] (setting [8]); 5.9% in assay [2] (at 50.0 µM). In addition, the growth inhibition was -7% in assay [3] (setting [7]); 23% in assay [3] (setting [8]); 14% in assay [3] (at 50.0 µM); 7% in assay [4] (setting [7]); 9% in assay [4] (setting [8]); 2.2% in assay [4] (at 50.0 µM). For the same compound, the growth inhibition in assay [5] (setting [7]) was -7%; in assay [5] (setting [8]), -12%; in assay [5] (at 50.0 µM), -2.65%; in assay [6] (setting [7]) it was 0%; in assay [6] (setting [8]), 15%; in assay [6] (at 50.0 µM), 15.1%.

Turning to `O=C(CC1CCCC(CC(=O)c2ccccc2)N1CCc1ccccc1)c1ccccc1` (stereo not given), the growth inhibition in assay [1] (setting [7]) is 39%; in assay [1] (setting [8]), 97% (active); in assay [1] (at 50.0 µM) it was 89.7% (active); in assay [2] (setting [7]), 23%; in assay [2] (setting [8]), 99% (active); in assay [2] (at 50.0 µM), 90.6% (active). Moreover, the growth inhibition in assay [3] (setting [7]) was 41%; in assay [3] (setting [8]), 98% (active); in assay [3] (at 50.0 µM), 92.8% (active); in assay [4] (setting [7]), 27%; in assay [4] (setting [8]) it was 97% (active); in assay [4] (at 50.0 µM) it was 91.8% (active). In addition, the growth inhibition in assay [5] (setting [7]) is 41%; in assay [5] (setting [8]) it was 98% (active); in assay [5] (at 50.0 µM) it was 89.7% (active); in assay [6] (setting [7]), 34%; in assay [6] (setting [8]), 98% (active); in assay [6] (at 50.0 µM), 89.2% (active).

For `CCCCCCCC(=O)/C=C/c1ccc(C)cc1`, the growth inhibition in assay [1] (setting [7]) was -161%; in assay [1] (setting [8]), -136%; in assay [1] (at 50.0 µM), 56.8%; in assay [2] (setting [7]), -54%; in assay [2] (setting [8]) it was -50%; in assay [2] (at 50.0 µM) it was 44.1%. Further, the growth inhibition in assay [3] (setting [7]) was -69%; in assay [3] (setting [8]) it was -65%; in assay [3] (at 50.0 µM), 67.6%; in assay [4] (setting [7]) it was -62%; in assay [4] (setting [8]) it was -86%; in assay [4] (at 50.0 µM) it was 30.2%. In addition, the growth inhibition was -61% in assay [5] (setting [7]); -47% in assay [5] (setting [8]); 65.8% in assay [5] (at 50.0 µM); -128% in assay [6] (setting [7]); -119% in assay [6] (setting [8]); 45% in assay [6] (at 50.0 µM).

As to `COc1ccc(Cc2cncc3c(O)c(OC)ccc23)cc1O`, the growth inhibition in assay [1] (setting [7]) was -1%; in assay [1] (setting [8]), 44%; in assay [1] (at 50.0 µM), 80.2% (active); in assay [2] (setting [7]) it was 0%; in assay [2] (setting [8]) it was 50%; in assay [2] (at 50.0 µM) it was 69.2%. The growth inhibition in assay [3] (setting [7]) is -13%; in assay [3] (setting [8]), 50%; in assay [3] (at 50.0 µM), 39.2%; in assay [4] (setting [7]) it was 2%; in assay [4] (setting [8]) it was 14%; in assay [4] (at 50.0 µM), 59.9%. The growth inhibition in assay [5] (setting [7]) was -1%; in assay [5] (setting [8]), 21%; in assay [5] (at 50.0 µM), 86.4% (active); in assay [6] (setting [7]), 6%; in assay [6] (setting [8]), 49%; in assay [6] (at 50.0 µM), 89.5% (active).

Turning to `COc1ccc(C2=CCC3C4CC=C5CC(O)CCC5(C)C4CCC23C)s1` (stereo not given), the growth inhibition in assay [1] (setting [7]) was 0%; in assay [1] (setting [8]), 13%; in assay [1] (at 50.0 µM), 59.7%; in assay [2] (setting [7]) it was -17%; in assay [2] (setting [8]), 63%; in assay [2] (at 50.0 µM) it was 64.1%. Besides, the growth inhibition was -23% in assay [3] (setting [7]); 82% (active) in assay [3] (setting [8]); 59.6% in assay [3] (at 50.0 µM); -3% in assay [4] (setting [7]); 18% in assay [4] (setting [8]); 53.5% in assay [4] (at 50.0 µM). The growth inhibition in assay [5] (setting [7]) was -1%; in assay [5] (setting [8]) it was 30%; in assay [5] (at 50.0 µM), 66%; in assay [6] (setting [7]), 19%; in assay [6] (setting [8]), 75% (active); in assay [6] (at 50.0 µM) it was 94.7% (active).
